Most compounds without a hit are left out; they make up all but 2.2% or so of the library.
LYP inh 2 – PTPN22 phosphatase inhibitors, primary screen, biochemical, DiFMUP fluorescence, 2 µM. Tyrosine-protein phosphatase non-receptor type 22 (Homo sapiens), Q9Y2R2. recombinant LYP catalytic domain. inhibition, % at 2 µM. 0.21% of 96,000 active. AID 640, 2007;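 active = inhibition at 2 µM at or above a set limit, the screen mean plus 3 SD, cut at about 24% in these data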;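 note: 0% = DMSO with enzyme and 100% = enzyme fully blocked by orthovanadate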
MRP1 act – H69AR viability gain despite doxorubicin, primary screen, MRP-1 activator project, H69AR cells, CellTiter-Glo | viability rescue | viability increase, % at 10 µM | 0.61% of 140,000 active;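 active = viability gain under doxorubicin at or above a set limit, the compound median plus 3 SD, cut at about 4.7% in these data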;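 note: MRP-1 overexpressing cells given doxorubicin 25 µM after compound pretreatment; 18-22 h compound pretreatment then 72 h with doxorubicin before readout; 0% = doxorubicin-only wells and 100% = vehicle-treated cells without doxorubicin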
PLAP activator – PLAP enzyme activators, biochemical, luminescence, HTS; Alkaline phosphatase, placental type (Homo sapiens), P05187; purified PLAP enzyme, luminescent substrate read-out; stronger effect = higher value; activation fold at 20 µM; 1.2% of 96,000 active; in the data active = activation fold above about 2
Target sequence (P05187 whole entry, looked up): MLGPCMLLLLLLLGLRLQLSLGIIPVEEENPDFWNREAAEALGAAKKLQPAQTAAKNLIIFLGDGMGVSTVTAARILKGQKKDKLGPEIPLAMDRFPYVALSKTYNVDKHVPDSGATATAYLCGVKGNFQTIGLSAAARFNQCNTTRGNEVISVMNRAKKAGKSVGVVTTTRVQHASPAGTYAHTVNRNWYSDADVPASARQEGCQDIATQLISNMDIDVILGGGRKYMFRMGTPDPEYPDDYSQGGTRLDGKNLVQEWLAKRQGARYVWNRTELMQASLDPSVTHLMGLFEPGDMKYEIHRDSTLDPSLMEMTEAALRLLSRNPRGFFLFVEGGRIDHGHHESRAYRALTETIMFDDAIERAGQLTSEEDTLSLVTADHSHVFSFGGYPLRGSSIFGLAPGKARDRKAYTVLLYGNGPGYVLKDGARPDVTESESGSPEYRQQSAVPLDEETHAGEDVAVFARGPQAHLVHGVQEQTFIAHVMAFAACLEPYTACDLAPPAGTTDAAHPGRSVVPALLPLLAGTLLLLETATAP
MRP reversal – reversal of MRP1-mediated doxorubicin resistance, primary screen, H69AR cells, doxorubicin co-treatment; H69AR cells + 2 uM doxorubicin, CellTiter-Glo, 72 h; differential viability (reversal), % at 10 µM; 0.04% of 85,000 active; AID 602, 2007;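 active = viability drop by adding the cancer drug above about 55%, with treated viability meeting a 40% cutoff, limit read from the data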;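 note: viability without doxorubicin minus viability with 2 µM doxorubicin for each compound; larger differential means the compound sensitizes cells more to doxorubicin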
PTPN22 act – LYP phosphatase activators, primary screen, biochemical, DiFMUP fluorescence, 2 µM; recombinant LYP; 0 = plate median, 100 = signal doubled; activation, % at 2 µM; Tyrosine-protein phosphatase non-receptor type 22 (Homo sapiens), Q9Y2R2; 0.11% of 96,000 active;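 active = activation at 2 µM above a set limit, the mean plus 5 SD, cut at about 37% in these data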
FAK inh – FAK kinase inhibitors, primary screen, biochemical | Focal adhesion kinase 1 (Homo sapiens), Q05397 | biochemical FAK kinase activity assay | inhibition, %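 (tested at 7 µM)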 | 0.84% of 97,000 active | AID 727, 2007; in the data active = inhibition above about 19%;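 note: 0% = DMSO and 100% = reference compound high control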
Numbers without * were called inactive; . = no result given.

SMILES	LYP inh 2	MRP1 act	PLAP activator	MRP reversal	PTPN22 act	FAK inh
CCOC(=O)N1CCN(C(=O)CSc2nc3c(c(=O)n2-c2ccccc2OC)SCC3)CC1	0	-4	1.3	57*	-1	3
COc1ccc(NC(=O)c2cc(S(=O)(=O)N(Cc3ccccc3)c3ccccc3)ccc2Cl)cn1	.	-5	.	.	.	.
O=C(NCc1cccs1)c1ccc([N+](=O)[O-])cc1Cl	.	-1	.	.	.	.
Cc1ccc(Nc2nnc(SCC(=O)NCCN3C(=O)CSC3=O)s2)cc1C	.	-1	.	.	.	.
O=C(Nc1ccc(Cl)cc1)C1CCCN(S(=O)(=O)c2cnc[nH]2)C1 (stereo not given)	5	4.9*	1.1	11	-7	-7
CCc1nnc(NC(=O)CN2CCN(c3nc(-c4ccccc4)cs3)CC2)s1	-3	-1	2.1*	12	4	4
CC(C)c1ccccc1NC(=S)NCc1ccccc1F	.	-2	.	.	.	.
COc1ccccc1NC(=O)CSC1=NCCN1	.	50*	.	.	.	.
COc1cccc(NC(=O)c2oc3ccccc3c2NC(=O)c2ccc3c(c2)OCO3)c1	-2	5.0*	1	-7	-1	-7
Cc1ccc(NC(=S)NNC(=O)c2cn(C)nc2C)cc1	8	0	2.3*	.	-3	-2
Cc1nn(-c2ccccc2)c(Cl)c1CN(C(=O)CCl)c1cccc2ccccc12	.	-5	.	.	.	.
CCc1nnc(NC(=O)CN2CCN(c3ccccc3OC)CC2)s1	1	-2	1.2	.	-4	1
Cc1ccc(S(=O)(=O)NC(=O)c2cc(C)n(-c3cc(S(=O)(=O)N4CCOCC4)ccc3N3CCCC3)c2C)cc1	4	5.0*	1.7	.	-2	1
O=C(NCCCN1CCc2ccccc2C1)Nc1ccc(Br)cc1	-1	-2	2.3*	-11	1	3
N#CC1=C(N)Oc2n[nH]c(-c3cccs3)c2C1C1C=CCCC1 (stereo not given)	-14	-1	0.8	-2	16	1
C=CCc1ccc(OCC(O)CN2CCCCC2)c(OC)c1 (stereo not given)	2	-1	0.8	6	1	-1
O=S(=O)(NC1c2cccc3cccc(c23)C1Sc1ncccn1)c1ccccc1 (stereo not given)	.	-2	.	.	.	.
NC(=S)N/N=C/c1ccc(-c2cc(Cl)cc(Cl)c2)o1	6	-1	0.9	-20	-6	1
N#Cc1c(NC(=O)COC(=O)c2ccc(S(=O)(=O)N3CCCC3)cc2)sc2c1CCCCC2	.	0	.	.	.	.
CCCC(=O)Nc1cccc(NC(=O)c2cccc([N+](=O)[O-])c2C)c1	.	-3	.	.	.	.
CC(C)c1ccc(/C=N/NC(=O)C(=O)NCCCN2CCOCC2)cc1	.	-1	.	.	.	.
CCOc1ccc(NC(=O)CN(C)CC(=O)Nc2ccccc2C#N)cc1OCC	-1	-2	1.8	-3	-1	0
COc1ccc(CNCc2cc3c(C(C)(C)C)nn(-c4ccccc4)c3[nH]c2=O)cc1	-12	-6	2.5*	-29	9	2
C=CCn1c(CNc2ccccc2)nnc1SCC(=O)N/N=C/c1ccccc1O	10	5.3*	1.8	.	-13	-2
CNC(=S)NNC(=O)c1cccn(Cc2cccc(Cl)c2)c1=O	60*	-4	1.6	.	-59	-1
COC(=O)Cc1cc(=O)[nH]c(Nc2nc3ccccc3o2)n1	8	-1	2.6*	4	-4	4
CCn1c(COc2ccc(Cl)cc2)nnc1SCc1ccc(C#N)cc1	1	1	1.4	26	-3	-3
O=S(=O)(c1ccc2ccccc2c1)N1CCN(C(=S)Nc2ccc(F)c(Cl)c2)CC1	.	-5	.	.	.	.
Cc1ccc2c(C)nc(Nc3nc(CSc4nnnn4-c4ccccc4)cc(=O)[nH]3)nc2c1	.	-6	2.2*	-29	.	.
c1ccc(-n2nnnc2-c2cnc(-c3ccncc3)nc2-c2cccs2)cc1	-6	-4	.	2	8	30*
